Test [1] is described as follows: qHTS assay to identify small molecule agonists of the estrogen receptor alpha (ER-alpha) signaling pathway in the presence of an antagonist - cell viability counter screen (AID 1259386).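 Further: series mostly up to about 92 µM; cells exposed to compounds for 22 h at 37 °C before the viability read; nearly all actives have a fitted effect of over 30% in size.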 An outline of the steps:
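Cells are starved of estrogens for 5 days in charcoal-stripped serum, seeded for 24hr and co-treated with ICI-182,780 (10.0nM final) and test compounds. After 22hr at 37C, viability is read as CellTiter-Fluor fluorescence.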
On the technique in general: In qHTS, concentration-response curves come from the screen itself.

For test [2], the target named is Progesterone receptor (Homo sapiens) (UniProt P06401). The experiment in a line: qHTS assay to identify small molecule agonists of the progesterone receptor (PR) signaling pathway (AID 1346784; calls by dose curve; further: nearly all actives have a fitted effect of over 30% in size). An outline of the steps: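 Fluorescence from LiveBLAzer B/G FRET substrate cleavage (2 hr, RT) reported PR activation in PR-UAS-bla HEK 293T cells treated 16 hr at 37C/5% CO2 with compounds; medium contained 2% charcoal-stripped FBS.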
Chain of Progesterone receptor (Homo sapiens) (P06401 whole entry, looked up): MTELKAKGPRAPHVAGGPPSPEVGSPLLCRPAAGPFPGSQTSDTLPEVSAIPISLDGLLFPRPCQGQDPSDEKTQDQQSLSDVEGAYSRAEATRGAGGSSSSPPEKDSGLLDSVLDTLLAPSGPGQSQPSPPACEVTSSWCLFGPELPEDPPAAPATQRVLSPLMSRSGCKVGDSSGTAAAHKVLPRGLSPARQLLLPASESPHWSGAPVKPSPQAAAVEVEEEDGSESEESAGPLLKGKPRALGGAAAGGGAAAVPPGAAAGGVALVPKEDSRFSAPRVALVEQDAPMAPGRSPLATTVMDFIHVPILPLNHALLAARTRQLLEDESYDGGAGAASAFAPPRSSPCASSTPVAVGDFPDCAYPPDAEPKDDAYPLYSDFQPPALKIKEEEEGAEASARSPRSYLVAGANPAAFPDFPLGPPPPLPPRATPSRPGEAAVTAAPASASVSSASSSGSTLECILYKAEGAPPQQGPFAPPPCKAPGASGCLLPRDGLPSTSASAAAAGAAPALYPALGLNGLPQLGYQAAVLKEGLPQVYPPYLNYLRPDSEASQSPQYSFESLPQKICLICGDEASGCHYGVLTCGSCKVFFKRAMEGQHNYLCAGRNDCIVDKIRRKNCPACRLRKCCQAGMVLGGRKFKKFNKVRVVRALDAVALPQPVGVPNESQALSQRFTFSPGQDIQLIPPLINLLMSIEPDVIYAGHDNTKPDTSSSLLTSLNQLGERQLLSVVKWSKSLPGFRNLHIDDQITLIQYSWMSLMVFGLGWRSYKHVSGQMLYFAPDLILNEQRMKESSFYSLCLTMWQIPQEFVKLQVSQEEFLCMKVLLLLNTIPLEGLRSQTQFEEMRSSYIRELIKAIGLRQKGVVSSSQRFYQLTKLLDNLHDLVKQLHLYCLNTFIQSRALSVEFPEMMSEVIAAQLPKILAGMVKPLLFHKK

Test [3] can be described thus: qHTS assay to identify small molecule antagonists of the TGF-beta/Smad signaling pathway - cell viability counter screen (AID 1346824). Further: nearly all actives have a fitted effect of over 50% in size. Further: potency means the concentration at half of the fitted maximal effect. An outline of the steps:
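Cytotoxicity counter-screen run in the same wells as the beta-lactamase Smad reporter read: CellTiter-Glo luminescence after 30 min at room temperature. HEK 293T SBE-bla cells had 5 hr compound exposure at 37 C with TGF-beta1 (0.25 ng/mL stock).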

Test [4] in a line: qHTS assay to identify small molecule agonists of the TGF-beta/Smad signaling pathway (AID 1346859; active means well fitted activation curve with a large enough effect in the signal ratio in the repeat runs, not every such curve was filed as active; the % refers to the signal ratio; further: series mostly up to about 77 µM). The method, boiled down:
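After overnight seeding, SBE-bla HEK 293T cells are dosed with compounds in DMSO and kept 5 hr at 37 C, 5% CO2. LiveBLAzer-type FRET substrate is then applied for 2 hr at room temperature.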

Test [5] is described as follows: Human pregnane X receptor (PXR) small molecule agonists, qHTS cell viability counter screen (AID 1346977). Further: nearly all actives have a fitted effect of over 50% in size. Further: potency means the concentration at half of the fitted maximal effect. The method, boiled down: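 Viability counter screen: CellTiter-Fluor signal in PXR-Luc HepG2 cells, 24hr compound exposure, 37C, 5% CO2.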
The nature of test [6]: Caspase-3/7 induction in HepG2 cells by small molecules, qHTS assay (AID 1346978). Further: nearly all actives have a fitted effect of over 15% in size. Further: potency means the concentration at half of the fitted maximal effect. An outline of the steps:
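Caspase-3/7 induction was measured by Caspase-Glo 3/7 luminescence (30 min, room temperature) after a 17 hr compound exposure of wild-type HepG2 cells seeded at 2,000 per well and pre-incubated 5 hr.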

A short description of test [7]: Caspase-3/7 induction in CHO-K1 cells by small molecules, qHTS cell viability counter screen (AID 1346979). Further: nearly all actives have a fitted effect of over 35% in size. Further: potency means the concentration at half of the fitted maximal effect. An outline of the steps:
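Viability readout by fluorescence (CellTiter-Fluor) on wild-type CHO-K1 cells exposed for 16hr at 37C and 5% CO2 to compounds delivered in DMSO; reagent incubated 1hr before reading.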

The nature of test [8]: Caspase-3/7 induction in CHO-K1 cells by small molecules, qHTS assay (AID 1346980). Further: nearly all actives have a fitted effect of over 15% in size. The method, boiled down: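 Luminescent Caspase-Glo 3/7 read (30min, room temperature) quantified apoptosis induction. Cells were wild-type CHO-K1, treated with compound for 17hr at 37 C and 5% CO2.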
Test [9] can be described thus: Caspase-3/7 induction in HepG2 cells by small molecules, qHTS cell viability counter screen (AID 1346981). Further: nearly all actives have a fitted effect of over 30% in size. Further: potency means the concentration at half of the fitted maximal effect. An outline of the steps:
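Steps: seed 2,000 HepG2 cells per well; incubate 5 hr at 37 C; pin-add compounds in DMSO; incubate 16 hr; add CellTiter-Fluor; after 1 hr at 37 C and 5% CO2, read fluorescence.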

Test [10] concerns the target Nuclear receptor subfamily 1 group I member 2 (Homo sapiens) (UniProt O75469). The experiment in a line: Human pregnane X receptor (PXR) small molecule agonists, qHTS assay (AID 1346982). Further: nearly all actives have a fitted effect of over 35% in size. Further: potency means the concentration at half of the fitted maximal effect. The method, boiled down:
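Agonist mode qHTS: PXR-Luc HepG2 cells plated 5 hr before DMSO-dissolved compounds were pinned in, cultured 24 hr at 37 C, 5% CO2; ONE-Glo luminescence readout.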

Test [11] has as its target Acetylcholinesterase (Homo sapiens) (UniProt P22303). The test can be described thus: Acetylcholinesterase (AChE) small molecule antagonists: colormetric cell-based qHTS assay (AID 1347395; calls by dose curve; further: nearly all actives have a fitted effect of over 30% in size). The method, boiled down:
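Homogeneous whole-cell format. SH-SY5Y cells seeded overnight, dosed with compound (30 min, 37 C, 5% CO2), then given DTNB/acetylthiocholine cocktail for 90 min at 37 C; colorimetric signal.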

Test [12] addresses Progesterone receptor (Homo sapiens) (UniProt P06401). The experiment in a line: qHTS assay to identify small molecule antagonists of the progesterone receptor (PR) signaling pathway (AID 1346795; active means well fitted inhibition curve with a large enough effect in the signal ratio in the repeat runs, not every such curve was filed as active; the % refers to the signal ratio; further: potency means the concentration at half of the fitted maximal effect). An outline of the steps: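 Fluorescence intensity measured 2 hr after adding beta-lactamase FRET substrate to PR-UAS-bla HEK293T cells that had been co-treated 16 hr with compound and 1 nM R5020 (final concentration) in 2% charcoal-stripped FBS.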

Test [13] can be described thus: qHTS assay to identify small molecule antagonists of the progesterone receptor (PR) signaling pathway - cell viability counter screen (AID 1346798). Further: nearly all actives have a fitted effect of over 50% in size. Further: potency means the concentration at half of the fitted maximal effect. The method, boiled down: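 CellTiter-Glo luminescence; PR-UAS-bla HEK293T, 3,000 cells/well; compound + R5020, 16 hr, 37C/5% CO2; 30 min RT before read.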
Test [14] can be described thus: qHTS assay to identify small molecule agonists of the progesterone receptor (PR) signaling pathway - cell viability counter screen (AID 1346799; calls by dose curve; further: nearly all actives have a fitted effect of over 45% in size; further: potency means the concentration at half of the fitted maximal effect). The method, boiled down: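 In parallel with the beta-lactamase readout, cytotoxicity toward PR-UAS-bla HEK293T cells was measured by CellTiter-Glo luminescence following 16 hr compound incubation in 2% charcoal-stripped FBS medium.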

Test [15] concerns the target Thyrotropin-releasing hormone receptor (Homo sapiens) (UniProt P34981). The test can be described thus: qHTS assay to identify small molecule agonists of the thyrotropin-releasing hormone receptor (TRHR) signaling pathway (AID 1346891; calls by dose curve;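 further: HEK293 cells expressing TRHR with calcium dye readout; series mostly up to about 58 µM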). The method, boiled down:
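Compounds were tested as agonists at 15 concentrations, in triplicate, on TRHR-Hek293 cells; calcium-sensitive dye fluorescence was recorded for 3 min following addition.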

A short description of test [16]: qHTS assay to identify small molecule agonists of the TGF-beta/Smad signaling pathway - cell viability counter screen (AID 1346829). Further: top concentration of the series differs between compounds; nearly all actives have a fitted effect of over 45% in size. The method, boiled down: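 Compound-treated SBE-bla HEK 293T cells (5 hr, 37 C) were assessed for viability with CellTiter-Glo in parallel with the reporter read.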
Test [17] has as its target Thyrotropin-releasing hormone receptor (Homo sapiens) (UniProt P34981). The experiment in a line: qHTS assay to identify small molecule antagonists of the thyrotropin-releasing hormone receptor (TRHR) signaling pathway (AID 1346877; active means well fitted inhibition curve with a large enough effect in the repeat runs, not every such curve was filed as active; further: series mostly up to about 51 µM). The method, boiled down: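 Cells (TRHR-HEK293) are plated and kept 18 h at 37 °C/5% CO2. A calcium-sensitive dye is added for 2 h, compound follows for 5 min at room temperature, and TRH is then given at 1 nM final.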

Test [18] has as its target Nuclear receptor subfamily 1 group I member 2 (Rattus norvegicus) (UniProt Q9R1A7). The experiment in a line: Rat pregnane X receptor (rPXR) activation by small molecules, qHTS assay (AID 1346983). Further: nearly all actives have a fitted effect of over 20% in size. The note with it: rPXR luciferase reporter cells, One-Glo luminescence, 24 h; active compounds read high. The method, boiled down: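 Luminescent readout (One-Glo luciferase, 30 min room temperature) followed 24 hr compound treatment at 37 C of rPXR cells plated 2,000 per well and preincubated 5hr; qHTS format with compounds delivered in DMSO.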

The target in test [19] is Nuclear receptor subfamily 1 group I member 2 (Homo sapiens) (UniProt O75469). The test can be described thus: CYP3A4 induction through human pregnane X receptor (PXR) by small molecules, qHTS assay (AID 1346984). Further: nearly all actives have a fitted effect of over 40% in size. An outline of the steps: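 Steps: seed DPX-2 cells, 5 hr at 37C; pin-transfer compounds; 24 hr at 37C; add Luciferin-IPA (3uM final), 3 hr at 37C; add One-Glo, 30 min RT; read luminescence.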
Chain of Nuclear receptor subfamily 1 group I member 2 (Homo sapiens) (O75469 whole entry, looked up): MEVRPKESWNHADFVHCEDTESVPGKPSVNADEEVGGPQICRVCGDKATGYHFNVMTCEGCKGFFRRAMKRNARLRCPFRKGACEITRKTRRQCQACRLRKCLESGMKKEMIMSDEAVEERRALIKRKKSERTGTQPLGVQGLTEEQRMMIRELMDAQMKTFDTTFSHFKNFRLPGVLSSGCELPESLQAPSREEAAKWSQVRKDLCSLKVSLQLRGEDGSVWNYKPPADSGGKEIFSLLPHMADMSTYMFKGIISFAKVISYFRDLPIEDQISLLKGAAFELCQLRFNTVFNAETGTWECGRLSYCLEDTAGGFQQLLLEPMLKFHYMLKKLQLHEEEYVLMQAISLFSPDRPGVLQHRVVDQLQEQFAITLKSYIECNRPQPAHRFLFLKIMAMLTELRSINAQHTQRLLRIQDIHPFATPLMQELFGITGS

The target is the same in test [20]. The experiment in a line: Human pregnane X receptor (PXR) activation by small molecules, qHTS assay (AID 1346985). Further: nearly all actives have a fitted effect of over 40% in size. The method, boiled down: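 DPX-2 cells (HepG2 co-transfected with a PXR response element and a CYP3A4-promoter luciferase construct) were seeded at 2,000 per well, rested 5 hr at 37C, then exposed to DMSO-dissolved compounds for 24 hr. Activation was read as luciferase luminescence.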

This passage reports Potency, outcome and max activation results from PubChem BioAssay (Tox21).

Values joined by “and” are separate entries in the source; they are usually repeats but may differ in a detail not shown here. Identical values can stand only once. Values without a mark were called inactive. Inconclusive results are not listed. Active and inactive are the calls of the source. Unless noted, the call rests on the fitted dose curve; in most records, active means well fitted curve in the direction sought with a large enough effect in the repeat runs; inconclusive means weak or mixed curves; inactive means no such curve, though single readings can be large; an effect the other way counts as inactive or inconclusive.
On the % scale 0 is the no-effect control and ±100 the full control effect.

Chain of Acetylcholinesterase (Homo sapiens) (P22303 whole entry, looked up): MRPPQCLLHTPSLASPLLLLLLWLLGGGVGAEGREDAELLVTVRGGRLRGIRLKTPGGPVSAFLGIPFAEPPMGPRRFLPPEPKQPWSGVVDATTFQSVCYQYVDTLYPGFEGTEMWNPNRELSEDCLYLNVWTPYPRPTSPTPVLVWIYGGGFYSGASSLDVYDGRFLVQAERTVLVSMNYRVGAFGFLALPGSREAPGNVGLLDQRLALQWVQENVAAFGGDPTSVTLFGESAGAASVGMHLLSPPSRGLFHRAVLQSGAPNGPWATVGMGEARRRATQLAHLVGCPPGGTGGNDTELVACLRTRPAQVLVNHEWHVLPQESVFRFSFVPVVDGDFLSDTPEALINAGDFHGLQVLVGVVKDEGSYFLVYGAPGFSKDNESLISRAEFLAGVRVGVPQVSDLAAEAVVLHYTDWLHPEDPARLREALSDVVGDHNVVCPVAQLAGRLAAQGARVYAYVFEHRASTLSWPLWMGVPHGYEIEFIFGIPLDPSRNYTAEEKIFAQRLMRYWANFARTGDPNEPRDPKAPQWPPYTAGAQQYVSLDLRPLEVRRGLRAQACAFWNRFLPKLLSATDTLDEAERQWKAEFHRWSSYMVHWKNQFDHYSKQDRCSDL
Chain of Thyrotropin-releasing hormone receptor (Homo sapiens) (P34981 whole entry, looked up): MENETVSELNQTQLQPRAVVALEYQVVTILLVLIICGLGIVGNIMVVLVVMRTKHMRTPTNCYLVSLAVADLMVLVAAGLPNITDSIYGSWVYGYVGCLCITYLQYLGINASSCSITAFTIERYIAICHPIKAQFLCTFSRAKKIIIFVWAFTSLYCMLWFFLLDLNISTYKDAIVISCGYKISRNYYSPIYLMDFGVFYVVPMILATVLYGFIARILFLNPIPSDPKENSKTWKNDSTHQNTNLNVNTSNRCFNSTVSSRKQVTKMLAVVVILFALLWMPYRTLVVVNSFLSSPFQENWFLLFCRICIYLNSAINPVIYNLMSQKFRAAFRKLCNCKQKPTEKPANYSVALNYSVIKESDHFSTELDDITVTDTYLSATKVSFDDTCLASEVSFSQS
Chain of Nuclear receptor subfamily 1 group I member 2 (Rattus norvegicus) (Q9R1A7 whole entry, looked up): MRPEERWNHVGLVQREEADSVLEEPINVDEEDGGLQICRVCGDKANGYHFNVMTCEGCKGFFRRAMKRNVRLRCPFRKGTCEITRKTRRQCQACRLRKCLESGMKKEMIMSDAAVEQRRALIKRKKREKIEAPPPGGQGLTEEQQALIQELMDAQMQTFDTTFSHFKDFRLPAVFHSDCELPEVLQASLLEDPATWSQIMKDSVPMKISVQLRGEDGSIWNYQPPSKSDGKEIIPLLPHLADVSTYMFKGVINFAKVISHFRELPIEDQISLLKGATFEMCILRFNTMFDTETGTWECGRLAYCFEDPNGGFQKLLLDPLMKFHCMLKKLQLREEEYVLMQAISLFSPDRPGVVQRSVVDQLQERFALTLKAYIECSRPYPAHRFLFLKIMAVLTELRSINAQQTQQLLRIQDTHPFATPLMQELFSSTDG

As for `CON(C)C(=O)Nc1ccc(Cl)cc1`, the Potency entry in [1], in test [2], in test [3], in test [5], in test [6] and in test [7] was “inactive” throughout. Moreover, the Potency result in [8], in [9] and in [11] was “inactive” each time. The outcome in [4] was inactive. Also, the Potency in test [10] was 48.6 µM (active).

`CCCCCCCCn1sccc1=O`: the Potency result in [2], in test [8] and in test [11] was “inactive” each time. Further, the Potency in [12] was 34.4 µM (active) and 1.43 µM (active); in test [13], 48.7 µM (active) and 1.14 µM (active); in test [14], 43.4 µM (active); in [3], 49.1 µM (active) and 51.3 µM (active); in test [5], 50.1 µM (active) and 25.5 µM (active); in test [6], 25.5 µM (active). For the same compound, the Potency is 12.2 µM (active) and 11.4 µM (active) in test [7]; 68.7 µM (active) and 50.9 µM (active) in [9]; 21.7 µM (active) and 4.04 µM (active) in [10]. Moreover, the call in test [4] and in test [15] was inactive.

On to `COc1cc(C[C@@H](C)N)c(OC)cc1Br`, for which the Potency result in test [1], in test [2], in test [3], in test [16], in test [17] and in test [6] was “inactive” in each case. Further, the Potency entry in [7], in test [8], in test [9], in test [10] and in [11] was “inactive” each time. Further, the compound was classed as inactive in test [4] and in test [15].

In the case of `COC(=O)C1(O)c2ccccc2-c2ccccc21`, the Potency result in [1], in test [2], in test [3], in test [16], in test [17] and in test [5] was “inactive” in each case. In addition, the Potency entry in test [6], in test [7], in [8], in test [9] and in [11] was “inactive” each time. For the same compound, the call in test [15] was inactive.

In the case of `O=C(O)CCCOc1ccc(Cl)cc1Cl`, the Potency result in [1], in test [16], in [5], in [6], in [7] and in test [8] was “inactive” throughout. For the same compound, the Potency entry in test [9] was “inactive”.

On to `C=CCOC(=O)C(C)(C)OC(=O)c1cc(-n2c(=O)cc(C(F)(F)F)n(C)c2=O)ccc1Cl`, for which the Potency entry in [1], in test [13], in [14], in test [3], in test [16] and in [17] was “inactive” in each case. The Potency result in test [5], in [6], in test [9] and in test [11] was “inactive” each time. Further, the compound was called inactive in [4]. The Potency in [10] was 4.24 µM (active).

Regarding `CCCCCl`, the Potency result in [1], in test [2], in test [16], in test [17], in [5] and in [6] was “inactive” each time. Also, the Potency result in [8], in test [9], in test [10], in test [20] and in [11] was “inactive” in each case. Besides, the max activation in test [18] is -0.159%. Besides, in test [19], the outcome was inactive.

For `Cc1ncc(C[n+]2csc(CCO)c2C)c(N)n1`, the Potency result in test [1], in test [13], in test [14], in test [16], in test [17] and in test [5] was “inactive” in each case. For the same compound, the Potency result in test [6], in [7], in [8] and in [9] was “inactive” each time.

With `c1ccc2c(c1)-c1cccc3cccc-2c13`, the Potency result in test [1], in test [2], in [3], in test [16], in [5] and in test [6] was “inactive” each time. For the same compound, the Potency result in test [7] and in test [9] was “inactive” throughout. Moreover, the result in test [4] was inactive.

Consider `CCCCC(CC)COC(=O)c1c(Br)c(Br)c(Br)c(Br)c1C(=O)OCC(CC)CCCC` (stereo unspecified), for which the Potency entry in [1], in [12], in test [13], in test [14], in test [16] and in [17] was “inactive” throughout. Further, the Potency entry in [5], in test [6], in test [7], in [8], in [9] and in test [11] was “inactive” each time. Moreover, the compound was classed as inactive in test [4] and in test [15]. Further, in test [10], the Potency was 16.8 µM (active).
